According to PubChem BioAssay (EPA / NIEHS):
The source made the active and inactive calls. The calls were made as follows: active = hit-call score of the fitted dose curve at least 0.9, where 1 is the maximum; inactive = score below 0.9.

Columns and labels:
[1] = BSK_3C_SRB: Viability Assessment in the BioMAP Diversity Plus: 3C Assay (AID 2283023); conditions: primary human endothelial cells (HUVEC);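 also: fitted both ways against DMSO so a hit may be signal rise or drop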
Procedure, shortened: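 Absorbance at 560 nm of sulforhodamine B-stained (0.1%) total protein served as a cytotoxicity readout in human umbilical vein endothelial cells, 24 h after chemical treatment. Signal was fitted bidirectionally relative to DMSO.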

[2] = read-out: Matrix Metallopeptidase 1 (MMP1), MMP1 (gene 4312); experiment: BSK_BE3C_MMP1: BioMAP Diversity Plus: BE3C Assay for Matrix Metallopeptidase 1 (MMP1) Biomarker Activity (AID 2283024); conditions: primary human bronchial epithelial cells; actives raise or lower the signal
Procedure, shortened: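 In this multiplexed primary-cell system, human bronchial epithelium received chemicals for 24 h before an ELISA for MMP1. Values reflect bidirectional fits normalised to the DMSO baseline.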

[3] = read-out: Pselectin, SELP (gene 6403); experiment: BSK_4H_Pselectin: BioMAP Diversity Plus: 4H Assay for Pselectin Biomarker Activity (AID 2283026); conditions: primary human endothelial cells (HUVEC); actives raise or lower the signal
Procedure, shortened: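 Bidirectional fits against DMSO gave the endpoint. Cells: primary human umbilical vein endothelium, chemical-treated for 24 h before ELISA detection of P-selectin.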

[4] = BSK_4H_SRB: Viability Assessment in the BioMAP Diversity Plus: 4H Assay (AID 2283027); conditions: primary human endothelial cells (HUVEC);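 also: cells exposed to compound for 24 h before staining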;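 as to AC50: curves fitted both ways versus DMSO so AC50 may be loss or gain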
Procedure, shortened: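 Cytotoxicity read-out in primary human endothelial cells: after 24 h compound exposure, cells were TCA-fixed (10%), stained with 0.1% SRB and absorbance taken at 560 nm. Values fitted in both directions relative to DMSO.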

[5] = BSK_BE3C_SRB: Viability Assessment in the BioMAP Diversity Plus: BE3C Assay (AID 2283028); conditions: primary human bronchial epithelial cells
Procedure, shortened: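 Cells (human bronchial epithelial, primary) are treated with chemicals, and after 24 h the parallel cultures are fixed in 10% TCA. These are then stained with 0.1% SRB and read at 560 nm. Gain or loss of signal is fitted relative to DMSO.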

[6] = read-out: Thrombomodulin, THBD (gene 7056); experiment: BSK_3C_Thrombomodulin: BioMAP Diversity Plus: 3C Assay for Thrombomodulin Biomarker Activity (AID 2283029); conditions: primary human endothelial cells (HUVEC); actives raise or lower the signal
Procedure, shortened: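 In a multiplexed primary-cell system, human umbilical vein endothelium received chemical and was assayed 24 h later for thrombomodulin by ELISA. Parallel cultures were SRB-stained (0.1% SRB after 10% TCA fixation, read at 560 nm) to flag cytotoxicity.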

[7] = read-out: Urokinase-type plasminogen activator receptor (uPAR), PLAUR (gene 5329); experiment: BSK_4H_uPAR: BioMAP Diversity Plus: 4H Assay for Urokinase-type plasminogen activator receptor (uPAR) Biomarker Activity (AID 2283030); conditions: primary human endothelial cells (HUVEC); actives raise or lower the signal
Procedure, shortened: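 Cell-surface uPAR ELISA signal, measured 24 h after dosing human umbilical vein endothelial cells, was analyzed with bidirectional fitting relative to DMSO. Parallel SRB staining of total protein tracked overt cytotoxicity.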

[8] = read-out: Vascular endothelial growth factor receptor 2 (Homo sapiens) (UniProt P35968); experiment: BSK_4H_VEGFRII: BioMAP Diversity Plus: 4H Assay for Vascular endothelial growth factor receptor 2 (VEGFR2) Biomarker Activity (AID 2283031); conditions: primary human endothelial cells (HUVEC); actives raise or lower the signal
Procedure, shortened: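 ELISA read-out of VEGFRII in primary human umbilical vein endothelium, taken 24 h after chemical treatment. Responses are expressed relative to DMSO, with bidirectional fitting.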

[9] = read-out: Human Leukocyte Antigen - DR isotype (HLADR), HLA-DRA (gene 3122); experiment: BSK_BE3C_HLADR: BioMAP Diversity Plus: BE3C Assay for Human Leukocyte Antigen - DR isotype (HLADR) Biomarker Activity (AID 2283032); conditions: primary human bronchial epithelial cells; actives raise or lower the signal
Procedure, shortened: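 BioMAP BE3C format: human bronchial epithelium, 24 h compound treatment, ELISA detection of HLA-DR, with bidirectional analysis relative to DMSO.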

[10] = read-out: Vascular cell adhesion molecule 1 (VCAM1), VCAM1 (gene 7412); experiment: BSK_4H_VCAM1: BioMAP Diversity Plus: 4H Assay for Vascular cell adhesion molecule 1 (VCAM1) Biomarker Activity (AID 2283033); conditions: primary human endothelial cells (HUVEC); actives raise or lower the signal
Procedure, shortened: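 In this human endothelial (HUVEC) system, biomarker ELISA was run 24 h after compound addition, and total protein in parallel wells was assessed by SRB at 560 nm; DMSO served as negative control.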

[11] = read-out: Interferon-gamma inducible Protein 10 (IP10), CXCL10 (gene 3627); experiment: BSK_BE3C_IP10: BioMAP Diversity Plus: BE3C Assay for Interferon-gamma inducible Protein 10 (IP10) Biomarker Activity (AID 2283034); conditions: primary human bronchial epithelial cells; actives raise or lower the signal
Procedure, shortened: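 BE3C cells (human bronchial epithelial, primary); 24 h exposure; ELISA for IP-10; DMSO-referenced bidirectional fit.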

[12] = read-out: Monokine induced gamma interferon (MIG), CXCL9 (gene 4283); experiment: BSK_BE3C_MIG: BioMAP Diversity Plus: BE3C Assay for Monokine induced gamma interferon (MIG) Biomarker Activity (AID 2283035); conditions: primary human bronchial epithelial cells; actives raise or lower the signal;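 also: MIG protein measured by ELISA in BE3C cultures after 24 h of dosing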
Procedure, shortened: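 ELISA quantified MIG after 24 h exposure of primary bronchial epithelial cultures, analysed in both directions relative to DMSO. Cytotoxicity tracked in parallel cultures by sulforhodamine B staining.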

[13] = read-out: Transforming growth factor beta 1 (TGFb1), TGFB1 (gene 7040); experiment: BSK_BE3C_TGFb1: BioMAP Diversity Plus: BE3C Assay for Transforming growth factor beta 1 (TGFb1) Biomarker Activity (AID 2283036;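 also: TGF-b1 protein level measured by ELISA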); conditions: primary human bronchial epithelial cells; actives raise or lower the signal
Procedure, shortened: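 TGF-b1 measured via ELISA, 24 h after chemical dosing of human bronchial epithelial cells (BE3C). Overt cytotoxicity assessed in parallel by SRB (0.1%, TCA-fixed, 560 nm); analysis bidirectional relative to DMSO.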

[14] = read-out: Plasminogen activator inhibitor-1 (PAI1), SERPINE1 (gene 5054); experiment: BSK_BE3C_PAI1: BioMAP Diversity Plus: BE3C Assay for Plasminogen activator inhibitor-1 (PAI1) Biomarker Activity (AID 2283037); conditions: primary human bronchial epithelial cells; actives raise or lower the signal
Procedure, shortened: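 In this multiplexed primary-cell system, bronchial epithelial cells receive test chemical and are sampled at 24 h. PAI-1 is read by ELISA, with DMSO serving as negative control for bidirectional fitting.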

[15] = read-out: urokinase plasminogen activator (uPA), PLAU (gene 5328); experiment: BSK_BE3C_uPA: BioMAP Diversity Plus: BE3C Assay for urokinase plasminogen activator (uPA) Biomarker Activity (AID 2283038); conditions: primary human bronchial epithelial cells; actives raise or lower the signal;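 also: uPA protein level quantified by ELISA in cell cultures; uPA read one day after compound addition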
Procedure, shortened: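 Bronchial epithelial cells (human, primary); chemical 24 h; uPA by ELISA; bidirectional fit vs DMSO. SRB (0.1%, after 10% TCA fixation, 560 nm) in parallel cultures for cytotoxicity.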

[16] = read-out: Interleukin-6 (IL6), IL6 (gene 3569); experiment: BSK_CASM3C_IL6: BioMAP Diversity Plus: CASM3C Assay for Interleukin-6 (IL6) Biomarker Activity for (AID 2283040); conditions: primary human coronary artery smooth muscle cells; actives raise or lower the signal
[17] = read-out: Tissue plasminogen activator (tPA), PLAT (gene 5327); experiment: BSK_BE3C_tPA: BioMAP Diversity Plus: BE3C Assay for Tissue plasminogen activator (tPA) Biomarker Activity (AID 2283041); conditions: primary human bronchial epithelial cells; actives raise or lower the signal;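 also: tPA level quantified by ELISA one day after compound addition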
Procedure, shortened: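 Using human lung primary bronchial epithelial cells, tPA was measured by ELISA 24 h after dosing; data fitted relative to DMSO.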

[18] = BSK_3C_Vis: BioMAP Diversity Plus: 3C Assay for Morphology Visualization (AID 2283025); conditions: primary human endothelial cells (HUVEC);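 also: fitted both ways so gain or loss versus DMSO counts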;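 as to AC50: light microscopy image of cell morphology used as background control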
Procedure, shortened: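 Light-microscopy morphology readout, 24 h exposure, human primary umbilical vein endothelium; analysed relative to DMSO with bidirectional fitting.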

[19] = read-out: Urokinase-type plasminogen activator receptor (uPAR), PLAUR (gene 5329); experiment: BSK_BE3C_uPAR: BioMAP Diversity Plus: BE3C Assay for Urokinase-type plasminogen activator receptor (uPAR) Biomarker Activity (AID 2283039); conditions: primary human bronchial epithelial cells; actives raise or lower the signal;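 also: cells exposed to compound for one day before measurement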
Procedure, shortened: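 Chemically treated human bronchial epithelial cells (lung primary) are assayed for uPAR by ELISA after 24 h, with data fitted in both directions using DMSO as negative control.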

Measured: AC50

NCC1(Cc2noc(=O)[nH]2)CCCCC1
not listed: [18] | [19]
inactive: all other assays above

O=c1c(O)c(-c2ccc(O)c(O)c2)oc2cc(O)cc(O)c12
active: [1] 15.3 µM | [18] 37.5 µM | [3] 16.6 µM | [4] 30.1 µM | [7] 33.6 µM | [9] 20 µM | [10] 26.9 µM | [16] 8.19 µM
not listed: [8] | [13]
inactive: all other assays above

CC(=O)OC/C=C(\C)CCC=C(C)C
not listed: [4] | [18]
inactive: all other assays above

COCCOCCOC
not listed: [13] | [19]
inactive: all other assays above

Cc1cccc(Nc2cc(Cl)nc(SCC(=O)O)n2)c1C
not listed: [18] | [19]
inactive: all other assays above

Cc1ccc2ncccc2c1
not listed: [4] | [13]
inactive: all other assays above

O=C(O)CCCCC(=O)O
not listed: [4] | [13] | [18] | [19]
inactive: all other assays above

COc1cc(C=O)ccc1O
not listed: [13] | [19]
inactive: all other assays above
